The text below walks through data of PubChem BioAssay AID1650 (Southern Research Specialized Biocontainment Screening …, 2009).

Results with a measured potency or affinity are listed apart. Active and inactive are the calls of the source. How the calls were made is not given here.

The nature of this assay: mammalian cell viability reduction – secondary assay, cytotoxicity control for West Nile virus antiviral project, dose response (AID 1650). Conditions: Mammalian host cell viability, cytotoxicity counter-screen; series mostly up to 10 µM. A general note: Counterscreens check selectivity or assay interference.
Consider `COc1cc(CNC(C)(C)CO)cc(Br)c1OCc1ccc(Cl)cc1`, for which the molecule was classed as inactive. Under `COc1ccc(-c2cc3c(=O)n(CC(=O)NCc4ccccc4F)ncn3n2)cc1` stands “inactive”; under `CCN(CC)CCOC(=O)c1ccc(NC(=O)CCCN2C(=O)S/C(=C/c3ccc(OC)cc3)C2=S)cc1`, “inactive”; under `COc1cc(CNC(C)(C)CO)ccc1OCC(=O)Nc1ccc(Br)cc1`, “inactive”.

As for `O=C(Nc1cccc(-c2cccc(Cl)c2)c1)C1CCN(CC2CCOC2)CC1` (centres undefined), the call was inactive.

In the case of `CN(C)CCN(C)Cc1ccccc1Sc1cccc2ccccc12`, the result was inactive.

`COc1cc(C(=O)N/C(=C/c2ccc(F)cc2)C(=O)NC(C(=O)O)c2ccccc2)cc(OC)c1OC` (centres undefined): the call was inactive. Turning to `CCCCOc1ccc(C(=O)N/N=C/c2ccc(OCCN3CCCCC3)c(OC)c2)cc1`, the molecule was called inactive. In the case of `CCC(C)c1ccccc1NC(=O)COC(=O)c1ccc2[nH]c3c(c2c1)CCCC3` (centres undefined), the molecule was classed as inactive.

`CN(C)Cc1c(C(=O)N/N=C/c2cccc(OCc3c(F)cccc3Cl)c2)nnn1-c1nonc1N`: the outcome was inactive.

Turning to `CCOC(=O)C1(Cc2ccccc2C(F)(F)F)CCN(C2CCN(C(C)C)CC2)CC1`, the molecule was called inactive.

For the molecule `CC1CCCC(C)N1CCCNC(=O)c1cc2c(s1)-c1ccccc1OC2` (centres undefined), the result was inactive. Turning to `Cn1cc(CN2CCCC(C(=O)Nc3cccc(-c4cc5ccccc5[nH]4)c3)C2)cn1` (centres undefined), the call was inactive. Then `CC1CCCN(CCCNC(=O)c2ccc3c(c2)N(Cc2ccccc2F)C(=O)c2ccccc2S3(=O)=O)C1` (centres undefined), with “inactive”.

`CCN1C/C(=C/c2ccc(N3CCOCC3)cc2)C(=O)/C(=C/c2ccc(N3CCOCC3)cc2)C1`: the result was inactive. For the molecule `O=C(Nc1ccc(F)cc1)c1nc[nH]c1C(=O)Nc1ccccc1[N+](=O)[O-]`, the molecule was called inactive. Under `COc1cc(C2c3c(oc4cc(C)c(C)cc4c3=O)C(=O)N2c2cc(C)ccn2)ccc1O` (centres undefined) stands “inactive”; under `CC(C)N1CCc2c(sc(NC(=O)c3ccc(C(=O)c4ccccc4)cc3)c2C(N)=O)C1`, “inactive”; under `Cc1ccccc1C(=O)c1cccn1CC(=O)NCCN1CCN(c2cccc(C)c2C)CC1`, “inactive”. Then `CN1C(=O)/C(=C\C(=O)c2cccs2)c2ccccc21`, with “inactive”; and `COc1cc(CNC(C)(C)CO)cc(Br)c1OCc1ccc(Cl)cc1Cl`, with “inactive”.

For `O=C(CN1CCCC1)Nc1ccc(-c2nc3cc(NC(=O)CN4CCCC4)ccc3o2)cc1`, the outcome was inactive. For `O=C(NCCC1=CCCCC1)c1coc(=O)c(Br)c1`, the molecule was called inactive. Take `O=C(NCCOc1ccccc1Cl)c1ncn[nH]1`: the molecule was called inactive. As to `Cc1ccc(-n2c(SCC(=O)Nc3ccc(N4CCOCC4)cc3)nc3ccccc3c2=O)cc1`, the outcome was inactive. In the case of `CN1CCN(NC(=O)c2cc(-c3ccc(Br)s3)nc3ccccc23)CC1`, the outcome was inactive. Under `CCN(CC)S(=O)(=O)c1ccc(NC(=O)Cn2cnc3ccccc3c2=O)cc1` stands “inactive”; under `CCOc1ccc2nc(N3CCCC(C(=O)NCCCN4CCCCC4)C3)sc2c1` (centres undefined), “inactive”. In the case of `COc1ccc(C2c3c(ncn(CCN4CCOCC4)c3=N)Oc3ccc4ccccc4c32)cc1` (centres undefined), the molecule was called inactive. `O=C(/C=C/c1cccnc1)c1ccc(O)cc1`: the molecule was classed as inactive. Then `O=c1c(O[C@@H]2O[C@H](CO)[C@@H](O)[C@H](O)[C@H]2O)c(-c2ccc(O)c(O)c2)oc2cc(O)cc(O)c12`, with “inactive”; and `Cc1onc(-c2ccccc2Cl)c1C(=O)O/N=C(\N)c1ccc([N+](=O)[O-])o1`, with “inactive”.

In the case of `CCN(CC)CCNC(=O)c1sc2ncn(CC(=O)Nc3ccc(C)c(Cl)c3)c(=O)c2c1C`, the result was inactive. For `O=C(CCN1C(=O)/C(=C/c2ccccc2)SC1=S)NCCc1ccc(O)cc1`, the call was inactive.

In the case of `Cc1c(Cc2ccccc2)c(NCCN(C)C)n2c(nc3ccccc32)c1C#N`, the molecule was called inactive. With `O=C(Nc1cccnc1Cl)c1cc(-c2ccc(Cl)cc2)on1`, the call was inactive.

Regarding `Cc1onc(-c2cccc(Cl)c2Cl)c1C(=O)O/N=C(\N)c1ccc([N+](=O)[O-])o1`, the result was inactive. Then `COc1ccc(C2c3c(ncn(CCCO)c3=N)Oc3ccc4ccccc4c32)cc1OC` (centres undefined), with “inactive”; and `CN1CCN(CCCN2c3ccccc3Sc3ccc(C(F)(F)F)cc32)CC1`, with “inactive”.
